Results: PubChem BioAssay (NCATS)
Records with an inconclusive call do not appear. Values without a mark were called inactive. Activity calls are given as the source filed them. Calls come from the whole dose curve; as a rule, active = well fitted inhibition curve with a large enough effect; inconclusive = small, poorly fitted or top-dose-only effect; inactive = no such curve, though single readings can be large or run the other way.

Experiment: Primary fluorescence-based thiol-reactive (MSTI) qHTS assay for identification of artifact compounds. (AID 1845221); note: nearly all actives have a fitted effect of over 65% in size;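 for activity change, negative = thiol reactive: thiol-reactive compounds lower the probe fluorescence signal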
Conditions: MSTI thiol-reactivity probe, 1 h; series mostly up to 53.8 µM; activity change, negative = thiol reactive: at the top concentration
How it was run: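 Reactivity toward the thiol probe MSTI (4 uM) is scored by fluorescence at Ex/Em 525/598 nm after 1 h at room temperature. Acetyl-MSTI and MSTI define the activity scale.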
Potency is the fitted concentration of half-maximal effect.

Structure (SMILES) | activity change, negative = thiol reactive | Potency
COc1ccc(S(=O)(=O)Nc2c(C)cc(C)cc2C)cc1 | 51.7% | –
CC1=C(C(=O)Nc2cc(Cl)ccc2Cl)C(c2ccco2)C2=C(CCCC2=O)N1 (centres undefined) | 46.8% | –
CC(=O)O[C@H]1C[C@@](O)(C(C)C)[C@@H]2[C@@H](OC(=O)c3ccc(O)cc3)CC(C)=CC[C@@]12C | 64% [at 25.6 µM] | –
CCCCc1c(-c2ccc(OC)cc2)[nH]c2nccnc12 | -4.36% | –
CC(C)S(=O)(=O)Nc1ccc(F)c(C(=O)c2c[nH]c3ncc(-c4cccnc4)cc23)c1F | -1.65% | –
O=C(N[C@@H]1CCCc2c1cnn2-c1ccc(F)cc1F)c1ccccn1 | 69.5% | –
Cn1ncc(Cl)c1-c1cc(C(=O)N[C@H](CN)Cc2cccc(F)c2)sc1Cl | 256% | –
O=C(NCCCn1ccnc1)c1cc(-c2ccco2)on1 | -19.4% | –
CC1(C)CC[C@]23CO[C@@]4(CCC5[C@@]6(C)CC[C@H](O[C@@H]7OC[C@H](O[C@@H]8O[C@H](CO)[C@@H](O)[C@H](O)[C@H]8O[C@@H]8OC[C@@H](O)[C@H](O)[C@H]8O)[C@H](O)[C@H]7O)[C@@](C)(CO)C6CC[C@@]5(C)[C@]4(C)CC2=O)[C@@H]3C1 (some centres undefined) | 249% [at 11.5 µM] | –
C=C1CC2OC(=O)C(COC)C2C(OC(=O)/C(C)=C\C)CC2(C)OC1=CC2=O (centres undefined) | -2.64% | –
CN(C)C(=O)NC1(c2ccccc2)CCN(CCC[C@]2(c3ccc(Cl)c(Cl)c3)CCCN(C(=O)c3ccccc3)C2)CC1 | -22.1% | –
CCN(Cc1cc(Nc2nc(C)cn3c(-c4cn[nH]c4)cnc23)sn1)C(C)(C)CO | 92% | –
O=S(=O)(NCc1ccccn1)c1ccc(Br)c2ccccc12 | 128% | –
COc1cc(/C=C2\CC[C@H]3COC[C@@H](c4cc(F)c(F)c(F)c4)N3C2=O)ccc1-n1cnc(C)c1 | 67.5% | –
NC(N)=N/N=C/c1ccccc1Cl | 0.54% | –
CO[C@@H]1[C@H](O)CCC2(CO2)[C@H]1[C@@]1(C)O[C@@H]1CC=C(C)C (some centres undefined) | -12.8% | –
O[C@@](Cc1ncc(CC2(C(F)(F)F)CC2)[nH]1)(c1ccc(-n2cccn2)cc1)C(F)(F)F | 78.9% | –
COc1ccc(-c2ccc3c(N4CCOCC4C)nc(N4CCOCC4C)nc3n2)cc1CO (centres undefined) | 30% | –
CCn1c(-c2nonc2N)nc2c(C#CCO)ncc(OCCCN)c21 | -12.5% | –
C=C1C(=O)OC2C1CCC1(C)C(O)CC=C(C)C21 (centres undefined) | – | 11.9 µM (active)

Structure (SMILES) | activity change, negative = thiol reactive | Potency
COC(=O)c1cc2c(C(F)(F)F)cc(-c3ccccc3)cc2n1O | – | 2.67 µM (active)
CCCc1cc(C)n(C)c(=O)c1CN(C)C(=O)c1cc(-c2ccc(N3CCN(C(C)C)CC3)nc2)cc2c1cnn2C(C)C | 1.38% | –
Cc1ccc(F)cc1S(=O)(=O)N[C@@H]1CCN(Cc2ccc(OC(C)C)cc2)C1 | 18.4% | –
CC12CCC3C1C(c1c(cc(O)c(C(=O)c4ccccc4)c1O)O2)C3(C)C (centres undefined) | 39.1% | –
Cc1ccc(C)c(NS(=O)(=O)c2cc(C(=O)Nc3ccccc3-c3ccccc3)ccc2C)c1 | 645% | –
COC(=O)C[C@H]1C(C)(C)[C@H](OC(=O)c2ccccc2)C2CC3=C4CC(=O)O[C@@H](c5ccoc5)[C@]4(C)CCC3[C@@]1(C)C2=O (some centres undefined) | 3.87% [at 25.6 µM] | –
C=C(C)C(=O)O[C@H]1C[C@@](C)(O)C2(O)CCC(C)(/C=C3/OC(=O)C(COC)=C31)O2 (some centres undefined) | -12.9% | –
Cn1c(=O)c(F)c(Nc2ccc(I)cc2F)c2c(=O)n(CC(O)CO)cnc21 (centres undefined) | 324% | –
Cc1cccc(CC(=O)N2CCc3c2ccc(-c2cn(C)c4ncnc(N)c24)c3F)n1 | 15.5% | –
CC(=O)N1CCN(CCOc2ccc(C3CCN(C4=Nn5c(nnc5C(F)(F)F)CC4)CC3)cc2)CC1 | 36.5% | –
O=C(Nc1nc2cc(C(F)(F)F)cc(NC3CC3)n2n1)c1cccnc1 | 14.8% | –
Clc1ccc(Nc2nc3ccccc3c3nc(C4CCCCC4)[nH]c23)cc1Cl | 59% | –
COc1cc(C(C)=O)c(OC)c2c1OC(C)(C)C=C2 | 7.29% | –
C1=Cc2ccccc2C(=C2CCN(CCCCc3nn[nH]n3)CC2)c2ccccc21 | 121% | –
Cc1ccc(-c2ncc[nH]2)cc1NC(=O)c1ccc(OCc2ccccn2)cc1 | 62.5% | –
CC(C)=CCCC1(C)C2CCC1(C)C(O)C2 (centres undefined) | – | 29.9 µM (active)
Cn1nc(-c2ccc(C(F)(F)F)cc2)nc2c(=O)n(C)c(=O)nc1-2 | – | 2.67 µM (active)
NCC(CNc1nc(Nc2cccc(NC(=O)N3CCCC3)c2)ncc1I)C(=O)c1cccs1 (centres undefined) | 57.5% | –
C[C@H]1CC[C@@]2(OC1)O[C@H]1CC3[C@@H]4CC[C@@H]5C[C@@H](O[C@@H]6O[C@H](CO)[C@@H](O[C@@H]7O[C@H](CO[C@@H]8OC[C@@H](O)[C@H](O)[C@H]8O)[C@@H](O[C@@H]8O[C@H](CO)[C@H](O)[C@H](O)[C@H]8O)[C@H](O)[C@H]7O)[C@H](O)[C@H]6O)CC[C@]5(C)C4CC[C@]3(C)[C@H]1[C@@H]2C (some centres undefined) | 133% [at 11.5 µM] | –
